The nature of assay [1]: NCI Yeast Anticancer Drug Screen. Data for the rad50 strain (AID 155).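 Note: 0% = growth of vehicle-only cultures of the same strain.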 The conditions noted are these: S. cerevisiae rad50 strain growth inhibition, hits give high values. The essentials:
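A DNA repair-deficient yeast mutant serves as the test organism; compound-induced growth inhibition is calculated against vehicle-treated cells.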

Assay [2] is described as follows: NCI Yeast Anticancer Drug Screen. Data for the mec2-1 strain (AID 157). Conditions: S. cerevisiae mec2-1 strain, hits give high values. The essentials: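 Compounds were applied to mec2-1 yeast cells. Their growth was then compared with that of vehicle-treated cultures to give growth inhibition.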
Assay [3] in a line: NCI Yeast Anticancer Drug Screen. Data for the sgs1 mgt1 strain (AID 161).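 Note: 0% = growth of cultures given vehicle only.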 Conditions: S. cerevisiae sgs1 mgt1 strain, hits give high values. The essentials: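 Yeast cells carrying a defined DNA-repair defect were exposed to test compounds. Growth inhibition was measured relative to vehicle-treated controls.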
Assay [4] in a line: NCI Yeast Anticancer Drug Screen. Data for the cln2 rad14 strain (AID 165).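 Note: 0% = growth equal to vehicle treated cultures.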 Conditions: S. cerevisiae cln2 rad14 strain, hits give high values. The essentials: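 Strain: cln2 rad14 yeast, altered in cell cycle control and DNA damage repair. Read-out: growth inhibition vs vehicle.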
Assay [5] in a line: NCI Yeast Anticancer Drug Screen. Data for the bub3 strain (AID 167). Conditions: S. cerevisiae bub3 mutant strain, hits give high values. The method, boiled down:
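Inhibition values come from growth of compound-treated mutant yeast normalised to vehicle-treated controls.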

A short description of assay [6]: NCI Yeast Anticancer Drug Screen. Data for the mlh1 rad18 strain (AID 175). The conditions noted are these: S. cerevisiae mlh1 rad18 strain growth inhibition, hits give high values. The method, boiled down:
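A repair-deficient yeast strain is exposed to test compound, and growth is scored relative to vehicle-treated controls.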

The mark [7] stands for this setting: at 5.0 µM (retest, dose inferred, filed as 0.5).
Where [8] appears, read: at 50.0 µM (retest, dose inferred, filed as 5.0).

We go through four molecules from PubChem BioAssay (NCI).

The panel holds about 79,000 compounds, 15% with a hit somewhere; the sample as a whole holds those more often. Unmarked numbers belong to inactive results. Active and inactive are the calls of the source. Cut-off read from the data, not from the text of the source: active = growth inhibition above about 70%; inactive = the rest.

For the molecule `Cc1ccc(CN2CC(=O)N3Cc4ccccc4CN3C(=O)C2)cc1`, the growth inhibition was -1% in assay [1] (setting [7]); -3% in assay [1] (setting [8]); -3.95% in assay [1] (at 50.0 µM); -6% in assay [2] (setting [7]); -15% in assay [2] (setting [8]); 6.6% in assay [2] (at 50.0 µM). Besides, the growth inhibition in assay [3] (setting [7]) was 4%; in assay [3] (setting [8]) it was 4%; in assay [3] (at 50.0 µM), 10.4%; in assay [4] (setting [7]), 0%; in assay [4] (setting [8]), -3%; in assay [4] (at 50.0 µM), -8.8%. Besides, the growth inhibition is 5% in assay [5] (setting [7]); 30% in assay [5] (setting [8]); 83.4% (active) in assay [5] (at 50.0 µM); -5% in assay [6] (setting [7]); -2% in assay [6] (setting [8]); -20.2% in assay [6] (at 50.0 µM).
`O=C(O)c1cc(C(=O)O)c(C(=O)O)cc1C(=O)O.[NH-]C1CCCC1.[NH-]C1CCCC1.[NH-]C1CCCC1.[NH-]C1CCCC1.[Pt+2].[Pt+2]`: the growth inhibition was 4% in assay [1] (setting [7]); 99% (active) in assay [1] (setting [8]); 99.5% (active) in assay [1] (at 50.0 µM); 10% in assay [2] (setting [7]); 100% (active) in assay [2] (setting [8]); 99.6% (active) in assay [2] (at 50.0 µM). In addition, the growth inhibition in assay [3] (setting [7]) is 15%; in assay [3] (setting [8]) it was 99% (active); in assay [3] (at 50.0 µM), 99.5% (active); in assay [4] (setting [7]), 0%; in assay [4] (setting [8]), 99% (active); in assay [4] (at 50.0 µM) it was 99% (active). Further, the growth inhibition in assay [5] (setting [7]) is -1%; in assay [5] (setting [8]) it was 99% (active); in assay [5] (at 50.0 µM) it was 99% (active); in assay [6] (setting [7]) it was 16%; in assay [6] (setting [8]), 99% (active); in assay [6] (at 50.0 µM) it was 99% (active).
`COc1cccc2c1C(=O)c1c(O)c3c(c(O)c1C2=O)CC(O)(C(=O)CO)CC3OC1CC(N)C(O)C(C)O1.[Cl][Pt+2][Cl].[NH2-].[NH2-]` (configuration not stated): the growth inhibition in assay [1] (setting [7]) was 12%; in assay [1] (setting [8]) it was 85% (active); in assay [1] (at 50.0 µM) it was 74.5% (active); in assay [2] (setting [7]), 9%; in assay [2] (setting [8]) it was 47%; in assay [2] (at 50.0 µM), 49.5%. The growth inhibition was 11% in assay [3] (setting [7]); 83% (active) in assay [3] (setting [8]); 78% (active) in assay [3] (at 50.0 µM); 8% in assay [4] (setting [7]); 87% (active) in assay [4] (setting [8]); 43.5% in assay [4] (at 50.0 µM). In addition, the growth inhibition in assay [5] (setting [7]) was 0%; in assay [5] (setting [8]), 56%; in assay [5] (at 50.0 µM) it was 34.5%; in assay [6] (setting [7]), 29%; in assay [6] (setting [8]), 94% (active); in assay [6] (at 50.0 µM) it was 88.7% (active).
As for `Cn1nc(N)c2cccnc21`, the growth inhibition in assay [1] (setting [7]) is 3%; in assay [1] (setting [8]), 19%; in assay [1] (at 50.0 µM) it was -1.25%; in assay [2] (setting [7]), -5%; in assay [2] (setting [8]), 3%; in assay [2] (at 50.0 µM) it was 1.7%. The growth inhibition in assay [3] (setting [7]) is -1%; in assay [3] (setting [8]) it was 6%; in assay [3] (at 50.0 µM), 14.3%; in assay [4] (setting [7]) it was 3%; in assay [4] (setting [8]) it was 1%; in assay [4] (at 50.0 µM) it was 45.1%. Besides, the growth inhibition was 2% in assay [5] (setting [7]); 2% in assay [5] (setting [8]); -6.1% in assay [5] (at 50.0 µM); 1% in assay [6] (setting [7]); 10% in assay [6] (setting [8]); 0.35% in assay [6] (at 50.0 µM).
